Bioassay records deposited in PubChem by The Scripps Research Institute Molecular Screening Center.
Rows were chosen to be rich in hits. Some 4.5% of all compounds tested hit in one or more screens of this group.
hcDAF12 agonist: activates DAF-12 receptor from parasite H. contortus | HEK293 hcDAF-12 lit1-tk-luc reporter, luminescence; 0% DMSO, 100% Δ7-dafachronic acid | activation, % at 6.8 µM | AID 652067 | 370,000 tested, 1.4% active;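 active = activation above the mean of all tested compounds plus 3 SD, cut at about 5.5% in these data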;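 also: 100% = response to 3 µM Δ7-dafachronic acid high control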
DAX1 inh-1: inhibitors of DAX1 repression of SF-1 activated StAR promoter. 370,000 tested, 1.1% active. HEK293T StAR-luciferase reporter, SF-1/DAX-1 repression relief. inhibition, % at 6.8 µM;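 active = inhibition above the mean over all tested compounds plus 3 SD, cut at about 3.6% in these data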;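 also: 0% = DAX-1 cells with DMSO and 100% = cells lacking DAX-1 with DMSO; higher inhibition means more luminescence from relief of DAX-1 repression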
hgDAF12 agonist: hgDAF-12 agonism, primary luciferase screen; HEK293 GAL4-hgDAF12 UAS-luciferase reporter, agonist luminescence; normalized to butyrate control; activation, % at 6.8 µM; 370,000 tested, 1.8% active; AID 687014;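 active = activation above a cutoff set at the mean of all screened compounds plus 3 SD, cut at about 10% in these data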;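 also: 0% = DMSO wells and 100% = sodium butyrate wells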
ssDAF-12 act: activators of S. stercoralis DAF-12 nuclear receptor | activation, % at 6.8 µM | 370,000 tested, 1% active | HEK293 ssDAF-12/GRIP1 lit1-tk-luc reporter, luminescence; % of 3 µM dafachronic acid response;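 active = activation above the mean over all tested compounds plus 3 SD, cut at about 0.9% in these data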;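 also: 0% = DMSO-only wells and 100% = 3 µM delta7-dafachronic acid wells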
DAX1 inh-2: inhibits human nuclear receptor DAX1; P51843; HEK293 Gal4-DAX1 luciferase reporter, luminescence; inhibition, % at 6.75 µM; 340,000 tested, 0.99% active;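 active = inhibition above the mean over all tested compounds plus 3 SD, cut at about 4.2% in these data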;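 also: 0% = DAX1-transfected cells with DMSO and 100% = empty-vector control cells with DMSO; inhibition shows as a rise in luminescence from relieved DAX1 repression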
FXN GAA850 act: activators of GAA850 frataxin (FXN) promoter | HEK293 lucGAA850 FXN promoter luciferase reporter, 24 h; percent of 10 µM SAHA response | activation, % at 6 µM | 360,000 tested, 0.56% active | AID 540364;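 active = activation above the average of all compounds screened plus 3 SD, cutoff fixed separately per campaign, cut at about 7.5% in these data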;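 also: 0% = DMSO wells and 100% = 10 µM SAHA wells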
DAX1 conf: NR0B1 (human) inhibition, confirmation | 2,400 tested, 87% active | HEK293T StAR-promoter luciferase reporter, SF-1/DAX-1 repression | shares compounds with DAX1 inh-1 | AID 652134 | inhibition, % at 6.8 µM;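 active = inhibition above the average of every tested compound plus 3 SD, cut at about 3.8% in these data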;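 also: 0% = DAX-1 cells with DMSO and 100% = no DAX-1 control cells with DMSO; active compounds raise luminescence by relieving repression of the StAR reporter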
Target sequence (P51843 whole entry, looked up): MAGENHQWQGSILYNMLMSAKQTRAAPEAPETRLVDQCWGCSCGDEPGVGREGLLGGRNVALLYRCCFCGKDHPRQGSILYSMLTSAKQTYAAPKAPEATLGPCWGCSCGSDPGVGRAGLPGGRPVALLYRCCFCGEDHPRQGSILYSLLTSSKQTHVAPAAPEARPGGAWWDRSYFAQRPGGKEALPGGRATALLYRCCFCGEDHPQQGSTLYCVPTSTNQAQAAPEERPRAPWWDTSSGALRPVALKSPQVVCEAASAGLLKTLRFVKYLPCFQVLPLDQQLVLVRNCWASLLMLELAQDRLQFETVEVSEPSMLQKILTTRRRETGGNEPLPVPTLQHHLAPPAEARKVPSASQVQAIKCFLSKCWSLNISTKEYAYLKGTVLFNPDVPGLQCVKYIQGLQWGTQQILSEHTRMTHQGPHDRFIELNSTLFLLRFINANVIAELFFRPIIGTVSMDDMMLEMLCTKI
SF1 mutant ctr: nonselective inhibitor or artifact in SF-1 mutant DAX1 counter-screen; shares compounds with DAX1 inh-1; HEK293 StAR-luciferase, SF-1 AF2 mutant, luminescence; inhibition, % at 6.8 µM; 2,400 tested, 78% active;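 active = inhibition above the mean of all tested compounds plus 3 SD, cut at about 3% in these data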;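 also: 0% = DAX-1 transfected cells with DMSO and 100% = cells without DAX-1 with DMSO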
An asterisk follows results filed as active; . = no result given.

SMILES | hcDAF12 agonist | DAX1 inh-1 | hgDAF12 agonist | ssDAF-12 act | DAX1 inh-2 | FXN GAA850 act | DAX1 conf | SF1 mutant ctr
CCOC(=O)Cc1c(C)c2c(C)[nH]nc2oc1=O | -1.0 | 5.4* | 1.6 | -1.3 | -0.7 | -2.9 | -1.0 | 0.1
C/C(=N\NC(=O)c1ccccc1O)c1ccc(NC(=O)Cc2ccccc2)cc1 | 2.7 | 7.2* | 7.8 | 0.4 | 0.5 | 6.4 | 6.3* | 3.6*
Clc1ccc(CN2CCN(N=Cc3cccc(OCc4ccccc4)c3)CC2)cc1 | 0.4 | -1.8 | 0.0 | -1.6 | . | . | . | .
O=C(N/N=C/c1c[nH]c2ccccc12)c1cc(-c2cccc3ccccc23)n[nH]1 | 2.9 | 0.6 | 1.9 | -1.1 | 1.6 | -2.5 | . | .
CC(=O)N1C[C@@H](c2c[nH]c3ccccc23)C=C[C@H]1C(=O)NS(=O)(=O)c1ccc(C)cc1 | 4.0 | -0.4 | 4.5 | 0.3 | . | . | . | .
N#C/C(=N\Nc1cccc(F)c1)C(=N)N1CCCCCC1 | 4.8 | 6.8* | 12.5* | 1.7* | 7.0* | 5.0 | 18.6* | 8.6*
CC(C)CN(C(=O)C(C)N1C(=O)c2ccccc2C1=O)c1c(N)n(Cc2ccccc2)c(=O)[nH]c1=O (stereo unspecified) | -0.8 | -0.5 | 1.0 | -0.6 | 1.0 | 0.4 | . | .
Cc1cc(C)nc(/N=C2\NC(=O)CC(C(=O)O)N2c2ccc(Cl)cc2)n1 (stereo unspecified) | 0.0 | 1.1 | 0.9 | -1.2 | 0.8 | -1.3 | . | .
Cn1c(N)c(C(=O)COC(=O)CSc2ccc3ccccc3c2)c(=O)n(C)c1=O | 0.2 | -0.3 | 1.8 | -1.7 | -0.2 | 2.6 | . | .
Cc1ccc(-c2nc3c4ccccc4ccn3c2Cc2cccc(Cl)c2)cc1 | 2.2 | -0.6 | 6.8 | 0.5 | . | . | . | .
Cc1cc(C(=O)COC(=O)c2ccc(O)cc2O)c(C)n1C(C)C | 3.9 | 7.3* | 12.3* | -0.1 | 1.5 | 5.4 | 9.8* | 5.0*
Cc1ccc2c(Cl)c(C(=O)NC3CC3)sc2c1 | 0.5 | 5.9* | 6.3 | -0.3 | 1.9 | 3.0 | 4.4* | 2.0
Cc1c(NC(=S)NC(=O)c2cc3ccccc3o2)cccc1C(=O)O | 3.5 | 6.8* | 4.2 | -0.3 | 1.8 | 5.5 | 6.6* | 5.8*
COc1ccc(C(CNC(=O)c2cccc(NC(=O)c3cccs3)c2)N2CCCC2)cc1 (stereo unspecified) | 1.1 | 4.5* | 1.7 | -0.7 | 0.9 | -0.4 | 6.4* | 3.7*
O=C(COC(=O)c1ccccc1-n1cnnn1)c1ccc(F)cc1 | 3.6 | 7.7* | 7.1 | -0.1 | 3.2 | 2.3 | 7.5* | 5.6*
CC(=O)N1CCN(C(=O)CN2C(=O)CC(C)(C)S(=O)(=O)c3ccccc32)CC1 | -0.4 | 1.3 | -1.6 | -0.2 | . | . | . | .
COc1ccc(CNC(=O)CSc2nc3c([nH]2)c(=O)n(C)c(=O)n3C)cc1 | -1.7 | -0.3 | -1.6 | -1.9 | . | . | . | .
Cc1ccccc1-c1nnc2n1N=C(c1ccc(O)c(O)c1)CS2 | -2.9 | 5.2* | -7.1 | -1.9 | . | . | 20.7* | -7.3
O=C(c1ccc(-c2ccccc2Cl)o1)N1CCC1 | 1.1 | 5.1* | 8.3 | -0.1 | 0.8 | 2.6 | 5.7* | 4.3*
Cc1c(OC(C)C(=O)NC(Cc2c[nH]c3ccc(O)cc23)C(=O)O)ccc2c1oc(=O)c1ccccc12 (stereo unspecified) | 1.4 | -0.2 | -0.4 | -1.2 | 4.0 | -0.1 | . | .
COC(=O)[C@@H](Cc1c[nH]c2ccccc12)NC(=O)C1CCCN(S(=O)(=O)c2ccc(C)cc2)C1 (stereo partly specified) | 0.5 | 0.1 | -3.0 | -0.5 | 0.6 | 1.2 | . | .
CCOC(=O)C1(CCCc2ccccc2)CCN(C(=O)CN2CCOC2=O)CC1 | -0.5 | 0.0 | 0.3 | -1.4 | 0.4 | 0.3 | . | .
NC(=O)C1C2CCC(C2)C1C(N)=O (stereo unspecified) | 2.0 | -0.7 | 0.2 | -1.5 | 0.4 | -1.4 | . | .
